An excerpt weighted towards active compounds, which were near 11% of everything screened.
HEK293 tox – Cytotoxic Profiling in HEK 293 Cell Line of Diverse Libraries Using Quantitative High-Throughput Screening; 94,000 tested, 6.6% active; AID 1345083, 2018; HEK 293 viability, ATP luminescence (CellTiter-Glo), 48-72 h; Potency, µM (top dose mostly 115 µM), most hits filed as inhibitors; note: nearly all actives have a fitted effect of over 60% in size
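Luminescence from cellular ATP, measured with CellTiter-Glo, indicates HEK 293 viability. Cells plated at 250 cells/well are treated with compound for 48 or 72 hr at 37 degree Celsius before reagent addition.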
3T3 cytotox – Cytotoxic Profiling in NIH 3T3 Cell Line of Diverse Libraries Using Quantitative High-Throughput Screening. NIH 3T3 viability, CellTiter-Glo ATP luminescence, 48-72 h. Potency, µM (titrated, usually from 96.7 µM), usual class: inhibitors. 94,000 tested, 4.3% active; note: nearly all actives have a fitted effect of over 55% in size
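NIH 3T3 cells at 400 cells/well received 23 nL of compound by pintool and were incubated 48 or 72 h at 37 °C. Viability was read as ATP-coupled CellTiter-Glo luminescence.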
Luciferase inh – Firefly luciferase inhibition profiling of diverse chemical library using quantitative high-throughput screening; purified P. pyralis luciferase, luminescence, biochemical; Potency, µM (highest dose often 115 µM), usual class: inhibitors; 76,000 tested, 2.5% active; AID 1347043, 2019; note: nearly all actives have a fitted effect of over 65% in size
Target sequence (P08659 whole entry, looked up): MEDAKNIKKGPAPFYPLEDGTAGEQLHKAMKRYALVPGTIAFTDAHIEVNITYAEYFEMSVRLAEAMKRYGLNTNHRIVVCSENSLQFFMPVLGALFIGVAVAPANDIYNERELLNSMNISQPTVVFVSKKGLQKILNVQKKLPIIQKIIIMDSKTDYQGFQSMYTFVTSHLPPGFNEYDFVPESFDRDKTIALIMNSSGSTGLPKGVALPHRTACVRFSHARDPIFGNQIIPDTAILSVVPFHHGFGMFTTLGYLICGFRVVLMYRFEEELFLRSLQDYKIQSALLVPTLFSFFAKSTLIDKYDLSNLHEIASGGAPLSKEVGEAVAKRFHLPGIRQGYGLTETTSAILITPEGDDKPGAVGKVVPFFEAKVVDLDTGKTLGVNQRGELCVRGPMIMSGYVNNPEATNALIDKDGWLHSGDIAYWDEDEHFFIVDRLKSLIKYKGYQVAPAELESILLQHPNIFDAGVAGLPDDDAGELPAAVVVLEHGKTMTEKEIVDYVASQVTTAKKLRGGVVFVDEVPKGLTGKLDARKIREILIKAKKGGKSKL
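Cell-free enzyme assay, 10nM P. pyralis luciferase, luciferin and ATP each at 10uM. Inhibition profiled over a 6-point titration, read as luminescence.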
NPR1 antag – Natriuretic polypeptide receptor (hNpr1) antagonism - Primary qHTS; AID 1347048, 2019; 76,000 tested, 1.6% active; HEK293 hNpr1 GloSensor cGMP, ANP-stimulated luminescence; Potency, µM (highest dose often 46.3 µM), actives largely listed as inhibitors; Atrial natriuretic peptide receptor 1 (Homo sapiens), P16066; calls by dose curve; note: nearly all actives have a fitted effect of over 60% in size
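HEK293 cells stably expressing human Npr1 and cGMP GloSensor pGS-40F, loaded 2 h with 2% GloSensor reagent, given compound 30 min at room temperature. Luminescence read before and 20 min after 0.1 nM hNppA.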
Large screens that a line does not name were inactive. Unless noted, calls come from the whole dose curve; as a rule, active = well fitted curve in the direction sought with a large enough effect; inconclusive = small, poorly fitted or top-dose-only effect, or another doubt; inactive = no such curve, though single readings can be large; an effect the other way counts as inactive or inconclusive.

CC(=O)NCCCC(=O)N1C2CCC1CN(c1ccc(C(F)(F)F)cc1)C2	3T3 cytotox inconclusive (no result: Luciferase inh, NPR1 antag)
COc1ccc(CC(=O)N2CCCN(c3ccnc4ccnn34)CC2)cc1	HEK293 tox inconclusive (no result: Luciferase inh, NPR1 antag)
CC1=C[C@@H](CO)[C@H](C(C)C)C[C@H]1CC(=O)NCc1ccc(C(F)(F)F)cc1	HEK293 tox 40µM, 3T3 cytotox inconclusive
Cc1csc(NC(=O)c2nc3c(o2)CCN(CC2CC2)CC3)n1	3T3 cytotox inconclusive, Luciferase inh 18µM
COc1ccc2nc([C@H]3CCN(Cc4ccc(F)cc4)C3)[nH]c2c1	HEK293 tox 79µM, 3T3 cytotox 112µM, Luciferase inh 50µM
CC(C)c1ccc(CC(=O)N2CCCc3ncc(C(=O)NCc4ccccc4)cc32)cc1	HEK293 tox 89µM, 3T3 cytotox 89µM
Cc1csc(NC(=O)c2nc3c(o2)CCN(Cc2cc(F)ccc2F)CC3)n1	HEK293 tox inconclusive, 3T3 cytotox inconclusive, Luciferase inh 28µM
COc1ccc(CNC(=O)C[C@@H]2CCNC[C@@H]2Cc2cc(CC3CCCCC3)on2)cc1	HEK293 tox 28µM, 3T3 cytotox 28µM, NPR1 antag inconclusive
COCCN(C)Cc1nc(Cc2ccccc2Cl)no1	none
Cc1ccc(C(=O)NCCn2cccc2-c2nc(-c3ccc4c(c3)OCO4)no2)cc1	Luciferase inh inconclusive
COCC1CN(C2CCC2)CC12CCN(C(=O)Cc1ccccc1F)CC2 (stereo unspecified)	HEK293 tox 50µM, 3T3 cytotox inconclusive
O=C(c1ccc(F)cc1)N1CCC(c2nn(-c3ccccn3)c(=O)[nH]2)CC1	none (no result: Luciferase inh, NPR1 antag)
O=C(NCc1ccc2c(c1)OCO2)C1CCN(c2nccc(Nc3ccccc3Cl)n2)CC1	HEK293 tox 28.2µM, 3T3 cytotox 35.5µM (no result: Luciferase inh, NPR1 antag)
Cc1nn(-c2ccccc2)c(Oc2ccccc2F)c1CCC(=O)NCc1ccco1	HEK293 tox 45µM, 3T3 cytotox inconclusive, NPR1 antag inconclusive
COCCn1c(=O)c(C(=O)NCC(F)(F)F)nc2cccnc21	none (no result: Luciferase inh, NPR1 antag)
O=C(COc1ccc(NC(=O)C2CC2)cn1)NCc1ccccc1	none
CCC1Oc2ccc(NC(=O)c3ccccc3F)cc2CN(CCc2ccc(OC)c(OC)c2)C1=O (stereo unspecified)	HEK293 tox inconclusive, 3T3 cytotox 40µM
O=C(c1ccc(F)cc1)N1CCC(C(=O)N2CCC(c3nc4ncccc4[nH]3)CC2)C1 (stereo unspecified)	none (no result: Luciferase inh, NPR1 antag)
COCCN[C@@H]1C[C@@H]2c3[nH]c4ccccc4c3C[C@@H](C(=O)OC)N2[C@H](c2ccc(C(F)(F)F)cc2)C1	HEK293 tox 35µM, 3T3 cytotox 45µM
COCCNC(=O)C1CCN(c2ccnc3ccnn23)CC1	none (no result: Luciferase inh, NPR1 antag)
[C-]#[N+]C1CCN(C(=O)c2cc(-c3cccc(C(F)(F)F)c3)c3nncn3n2)CC1	none (no result: Luciferase inh, NPR1 antag)
COc1cccc(-c2ccc(C(=O)N3CCC(N[S+](=O)([O-])c4cccc(C(F)(F)F)c4)CC3)cc2)c1	HEK293 tox 11µM, 3T3 cytotox inconclusive (no result: Luciferase inh, NPR1 antag)
CC(=O)N1C2CCC1CN(c1ccc(C(F)(F)F)cc1)C2	3T3 cytotox inconclusive (no result: Luciferase inh, NPR1 antag)
CCOC(=O)c1ccccc1NC(=O)CN1C(=O)NC(c2ccc(C)cc2)C2=C1COC2=O (stereo unspecified)	HEK293 tox 32µM, 3T3 cytotox inconclusive
COc1cccc(CC(=O)N2CC(Oc3ccc(-c4nc(-c5ccccc5)no4)cc3)C2)c1	HEK293 tox 13µM, 3T3 cytotox inconclusive, Luciferase inh 8.9µM, NPR1 antag 3.5µM
COc1ccc(C(=O)Nc2ccc([C@@H](O)[C@H]3COCC(=O)N3CC3CCCCC3)cc2)cc1	HEK293 tox 35µM, 3T3 cytotox inconclusive
COc1ccc(C(=O)N[C@H]2C[C@@H](c3nc(-c4ccccc4)no3)N(C)C2)cc1	HEK293 tox inconclusive, 3T3 cytotox inconclusive
O=C(c1cccnc1)N1CCC(N2C(=O)C(OCC3CC3)C23CCCCC3)CC1 (stereo unspecified)	HEK293 tox inconclusive
Cc1ccccc1C(=O)N1CCC(CCC(=O)NCCC(C)C)CC1	Luciferase inh inconclusive
CCN1CCN(C(=O)c2ccc3nc(-c4ccncc4)oc3c2)CC1	none (no result: Luciferase inh, NPR1 antag)
N#Cc1ccc(C(=O)Nc2ccc([C@@H](O)[C@H]3COCC(=O)N3Cc3ccc(F)cc3)cc2)cc1	HEK293 tox inconclusive
COc1ccc(-c2noc([C@@H]3C[C@H](NCc4ccc(F)cc4)CN3C)n2)cc1	HEK293 tox 100µM, 3T3 cytotox inconclusive, Luciferase inh 63.1µM
